High-throughput results: PubChem BioAssay, National Center for Advancing Translational Sciences (NCATS)
Pol kappa inh: qHTS for Inhibitors of Polymerase Kappa | DNA polymerase kappa (Homo sapiens), Q9UBT6 | purified Pol kappa, fluorescent DNA synthesis assay, 10 min | Potency, µM (doses to about 107 µM), for the others: top-dose activity, negative = inhibition, hits mostly inhibitors | 0.53% of 400,000 active; also: potency is read from the fitted curve at half-maximal effect; % is scaled to controls: 0 for no effect and ±100 for the full control effect
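Kinetic fluorescence screen: compound preincubated 15 min RT with 10 nM enzyme; 50 nM substrate (final) initiates; reads at 0/10 min.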
Pol eta inh-1: qHTS for Inhibitors of Polymerase Eta | recombinant Pol eta, fluorescent DNA replication assay | DNA polymerase eta (Homo sapiens), Q9Y253 | Potency, µM (highest dose often 114 µM), without a hit: at the top dose activity change, negative = inhibition, actives largely listed as inhibitors | 1.2% of 390,000 active; also: potency is read from the fitted curve at half-maximal effect; % is scaled to controls: 0 for no effect and ±100 for the full control effect
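Pol eta (10 nM) was preincubated with compounds for 15 min at room temperature, after which fluorescent replication substrate (50 nM final) was added to start the reaction. Fluorescence was read kinetically at 0 and 10 min.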
POLI inh: qHTS for Inhibitors of Polymerase Iota; DNA polymerase iota (Homo sapiens), Q9UNA4; Pol iota fluorescent replication assay, 10 min; Potency, µM (doses to about 115 µM), inactives show top-dose activity, negative = inhibition, most hits filed as inhibitors; 1% of 390,000 active; AID 588590, 2011; also: potency is read from the fitted curve at half-maximal effect
Target sequence (Q9UNA4 whole entry, looked up): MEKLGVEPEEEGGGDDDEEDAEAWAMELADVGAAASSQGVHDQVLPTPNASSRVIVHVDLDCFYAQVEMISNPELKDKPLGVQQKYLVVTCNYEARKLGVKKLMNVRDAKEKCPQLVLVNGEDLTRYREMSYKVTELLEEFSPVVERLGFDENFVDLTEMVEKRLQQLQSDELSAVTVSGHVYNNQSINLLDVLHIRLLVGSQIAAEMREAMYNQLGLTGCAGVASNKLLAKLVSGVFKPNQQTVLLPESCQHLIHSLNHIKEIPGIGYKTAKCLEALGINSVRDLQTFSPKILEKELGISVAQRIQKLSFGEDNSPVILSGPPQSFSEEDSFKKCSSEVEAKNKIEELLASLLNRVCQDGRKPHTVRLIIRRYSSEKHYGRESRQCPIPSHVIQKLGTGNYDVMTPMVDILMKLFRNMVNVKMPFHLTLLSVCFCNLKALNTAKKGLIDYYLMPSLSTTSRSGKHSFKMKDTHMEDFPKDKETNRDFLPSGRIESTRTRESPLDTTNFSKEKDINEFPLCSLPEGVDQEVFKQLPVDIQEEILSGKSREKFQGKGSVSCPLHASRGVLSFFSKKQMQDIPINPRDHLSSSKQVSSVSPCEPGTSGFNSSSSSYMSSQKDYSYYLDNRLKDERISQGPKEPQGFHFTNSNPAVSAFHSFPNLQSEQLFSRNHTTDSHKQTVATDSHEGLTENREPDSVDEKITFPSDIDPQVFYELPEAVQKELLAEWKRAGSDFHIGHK
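Fluorescent replication assay read twice, at 0 min and 10 min after adding 50 nM (final) substrate. Enzyme (10 nM) and compounds were first incubated 15 min at room temperature; enzyme-free buffer wells were negative controls.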
Pol beta inh: qHTS Assay for Inhibitors of DNA Polymerase Beta. AID 485314, 2010. 1.3% of 340,000 active. Potency, µM (doses to about 114 µM), for the others: at the highest dose activity change, negative = inhibition, most hits filed as inhibitors. Pol beta primer extension/strand displacement, fluorescence kinetic; also: potency is read from the fitted curve at half-maximal effect; % is scaled to controls: 0 for no effect and ±100 for the full control effect
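Preincubation: enzyme (10 nM) with compound, 15 min, RT. Reaction: substrate added to 50 nM final. Reads: 0 and 10 min. Analysis: normalized, Hill fit.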
L3MBTL1 inh: qHTS Assay for the Inhibitors of L3MBTL1; AID 485360, 2010; 0.66% of 230,000 active; AlphaScreen L3MBTL1–H3K9me1 peptide binding; Lethal(3)malignant brain tumor-like protein 1 (Homo sapiens), Q9Y468; Potency, µM (doses to about 57.1 µM), for inactives: at the highest dose activity, negative = inhibition, usual class: inhibitors; also: potency is read from the fitted curve at half-maximal effect; % is scaled to controls: 0 for no effect and ±100 for the full control effect; nearly all actives have a fitted effect of over 60% in size
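AlphaScreen assay: L3MBTL1 (50 nM final) was preincubated 30 min at room temperature with biotinylated H3(1-15)K9me1 peptide (75 nM final), then 30 min with library compounds; streptavidin donor and nickel chelate acceptor beads (10 ug/mL final) added, 30 min dark.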
APEX1 inh: qHTS Assay for Inhibitors of the Human Apurinic/apyrimidinic Endonuclease 1 (APE1). DNA repair nuclease/redox regulator APEX1 (Homo sapiens), P27695. recombinant APE1, TAMRA/BHQ-2 abasic DNA cleavage fluorescence. Potency, µM (highest dose often 65.8 µM), for inactives: at the top dose activity change, negative = inhibition, hits mostly inhibitors. 0.35% of 350,000 active. AID 2517, 2012;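 also: potency is read from the fitted curve at half-maximal effect; plate controls were vehicle for no effect and reference inhibitor for full effect; nearly all actives have a fitted effect of over 55% in size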
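Endonuclease cleavage of a quenched abasic-site DNA duplex (50 nM) by APE1 (0.75 nM) was tracked by TAMRA dequenching. Compounds were preincubated with enzyme 15 min at room temperature; data normalized to buffer-only and DMSO wells plus NSC13755 control.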
GALK confirm: Confirmation Assay for Inhibitors of Human Galactokinase (GALK). shares compounds with Pol eta inh-1. Potency, µM (top dose mostly 115 µM), for the others: top-dose activity, negative = inhibition, hits mostly inhibitors. 70% of 150 active. AID 2015, 2009. purified GALK, Kinase-Glo ATP depletion luminescence
GALK redox cs: Confirmatory Assay for Inhibitors of Human Galactokinase (GALK): Phenol-HRP redox assay counterscreen; shares compounds with Pol eta inh-1; Phenol red-HRP H2O2 redox cycling, absorbance 600 nm; 40% of 150 active; Potency, µM (top dose mostly 115 µM), without a hit: at the top dose activity change, negative = H2O2 signal, most hits filed as inhibitors
HEK293 viability: Secondary Assay for Inhibitors of Human Galactokinase (GALK): HEK-293 Cell Viability Assay; shares compounds with Pol eta inh-1; HEK-293 viability, ATP luminescence (CellTiter-Glo), 24/48 h; Potency, µM (highest dose often 46.1 µM), for the others: at the highest dose activity change, negative = cytotoxicity, actives largely listed as inhibitors; 10% of 170 active; also: potency is read from the fitted curve at half-maximal effect; % is scaled to controls: 0 for no effect and ±100 for the full control effect
Pol eta inh-2: qHTS for Inhibitors of Polymerase Eta: Confirmatory Assay for Cherry-picked Compounds | shares compounds with Pol eta inh-1 | Pol eta primer extension, TAMRA/BHQ fluorescence, 10 min | Potency, µM, usual class: inhibitors | 64% of 2,600 active | AID 720502, 2013; also: potency is read from the fitted curve at half-maximal effect
* marks the source's active call; other numbers are inactive results; [ ] = dose if it differs, or a comment. Shown are actives, neighbours in structure and some others; about 2.5% of the full set was active somewhere. Calls follow the shape of the dose curve; as a rule, active = well fitted curve in the direction sought with a large enough effect; inconclusive = small, poorly fitted or top-dose-only effect, or another doubt; inactive = no such curve, though single readings can be large; an effect the other way counts as inactive or inconclusive.

CCCCc1nc(NCCNC(=O)c2ccccc2)c(C#N)c2c1CSC(C)(C)C2 was read as Pol kappa inh -6.7%, Pol eta inh-1 -16.9%, POLI inh -15.4%, Pol beta inh 2.7% and APEX1 inh -1.4%.
`Cc1ccccc1-n1c(C)cc(/C=N/Nc2ccc([N+](=O)[O-])cn2)c1C` gave Pol kappa inh -5.7%, Pol eta inh-1 -8.4%, POLI inh 2.3%, Pol beta inh 26.1% and APEX1 inh -4.4%.
O=C1CC(c2ccccc2)CC2=C1C1(CCCC1)N=C(Nc1nc3ccccc3o1)N2 (stereo not drawn) was read as HEK293 viability -3.4%.
Screening O=C(Nc1nnc(-c2ccncc2)s1)C1CCCO1 (stereo not drawn) returned Pol kappa inh -2.3%, Pol eta inh-1 inconclusive, POLI inh -1.9%, Pol beta inh -10.5%, L3MBTL1 inh -0.6% and APEX1 inh 2.0%.
Screening Cc1cccc(N2CCN(S(=O)(=O)c3ccc4c(c3)C(C)(C)C(=O)N4C)CC2)c1C returned Pol kappa inh inconclusive, Pol eta inh-1 22.4µM*, POLI inh inconclusive, Pol beta inh 12.6µM*, L3MBTL1 inh inconclusive, APEX1 inh -43.4% and Pol eta inh-2 inconclusive.
`Cc1ccc(S(=O)(=O)CCC(=O)OCC(=O)Nc2sccc2C#N)cc1` gave Pol eta inh-1 28.2µM* and Pol eta inh-2 inconclusive.
Screening O=C(O)c1ccc2c(c1)C(=O)N(CCc1ccccc1)C2=O returned Pol kappa inh -12.8%, Pol eta inh-1 -23.6%, POLI inh 24.4%, Pol beta inh 18.9%, L3MBTL1 inh -5.7%[2.29 µM] and APEX1 inh 28.0%.
Screening COCC(C)Nc1ncnc2c1cnn2-c1cccc(Cl)c1 (stereo not drawn) returned Pol kappa inh -11.0%[60.1 µM], Pol eta inh-1 -16.3%, POLI inh -0.5% and Pol beta inh 2.5%.
